A selection: hits, their analogues and other compounds. The true share with any hit is near 1.6%.
KCNQ2 pot: enhances the rat KCNQ2 potassium channel; 310,000 tested, 0.54% active; O88943; B-score at 10 µM; AID 2239; CHO-K1 KCNQ2, FluxOR thallium flux fluorescence; stronger effect = higher value;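 active = fluorescence ratio B-score at least 3 SD of library B-scores, with initial fluorescence B-score within 3 of them, cut at about 5.3 in these data; same plate scores as AID 2156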;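 note: B-score of peak minus minimum over baseline fluorescence ratio after K+ and Tl+ stimulus; positive B-score means potentiation of KCNQ2 with more thallium influx and brighter signal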
KCNQ2 inh: blocks the rat KCNQ2 potassium channel | B-score at 10 µM | 310,000 tested, 1.1% active | CHO-K1 KCNQ2, FluxOR thallium flux, 20 min; stronger effect = lower value | AID 2156;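 active = fluorescence ratio B-score at most minus 3 library SDs, with starting brightness B-score within 2 library SDs, cut at about -5.5 in these data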
KCNQ2 inh conf: rat KCNQ2 channel inhibition, confirmatory screen; shares compounds with KCNQ2 inh; KCNQ2-expressing cells, thallium flux; stronger effect = lower value; activity change, negative = inhibition, % at 10 µM; 1,000 tested, 57% active; AID 493025;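 note: 0% = vehicle wells and values are ratio percent relative to vehicle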
KCNQ1 spec: human KCNQ1 activity in KCNQ2 inhibitor specificity screen; shares compounds with KCNQ2 inh; KCNQ1-expressing cells, FluxOR thallium flux fluorescence; stronger effect = lower value; activity change, negative = inhibition, % at 10 µM; 1,000 tested, 15% active; AID 493026;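 active = activity change at least 3 SD of negative controls below their mean in both duplicate wells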;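 note: CHO cells stably transfected with KCNQ1 and depolarized by potassium stimulus; peak minus minimum fluorescence over baseline after thallium addition; 0% = vehicle negative control and -100% = blank without thallium stimulus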
Target sequence (P51787 whole entry, looked up): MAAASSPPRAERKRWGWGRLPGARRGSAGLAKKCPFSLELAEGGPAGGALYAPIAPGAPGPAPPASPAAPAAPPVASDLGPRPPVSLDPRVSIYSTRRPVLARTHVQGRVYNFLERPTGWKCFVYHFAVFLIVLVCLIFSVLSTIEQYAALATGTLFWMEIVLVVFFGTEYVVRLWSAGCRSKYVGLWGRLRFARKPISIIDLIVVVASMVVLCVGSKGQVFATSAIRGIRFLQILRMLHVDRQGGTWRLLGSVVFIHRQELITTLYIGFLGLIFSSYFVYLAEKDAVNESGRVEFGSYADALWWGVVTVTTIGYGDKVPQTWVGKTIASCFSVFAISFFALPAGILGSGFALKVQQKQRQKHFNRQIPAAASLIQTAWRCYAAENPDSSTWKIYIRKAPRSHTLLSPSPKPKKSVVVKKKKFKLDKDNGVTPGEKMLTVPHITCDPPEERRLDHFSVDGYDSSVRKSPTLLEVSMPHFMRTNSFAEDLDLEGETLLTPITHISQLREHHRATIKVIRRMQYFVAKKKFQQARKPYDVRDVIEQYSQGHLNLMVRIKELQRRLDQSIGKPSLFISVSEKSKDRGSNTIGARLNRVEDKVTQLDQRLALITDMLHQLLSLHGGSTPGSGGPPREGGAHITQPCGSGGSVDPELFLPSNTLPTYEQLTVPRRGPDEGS
CHO Tl ctr: activity in parental CHO cells lacking KCNQ2; shares compounds with KCNQ2 inh; thallium flux counter-screen; stronger effect = lower value; activity change, % at 10 µM; 1,000 tested, 14% active;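 note: 0% = vehicle negative controls with stimulus buffer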
KCNQ2 patch conf: blocks rat KCNQ2 current in automated patch clamp; shares compounds with KCNQ2 inh; KCNQ2-expressing cells; calls only at 10 µM; 550 tested, 49% active
* = called active by the depositor; i = inactive; nt = not tested or not shown; + = active, no number. Unless noted, the rule behind the calls is not given here.

SMILES | KCNQ2 pot | KCNQ2 inh | KCNQ2 inh conf | KCNQ1 spec | CHO Tl ctr | others
CN(C)c1oc(-c2ccccc2Cl)nc1P(=O)(c1ccccc1)c1ccccc1 | -9.5 | -9.5* | -39%* | -31%* | -24%* | KCNQ2 patch conf=+
Nc1c(C(=O)Nc2ccccc2)c2nc3ccccc3nc2n1-c1ccc(O)cc1 | nt | i | nt | nt | nt
Cc1ccccc1C(=NC(=O)c1ccccc1)c1ccccc1 | -8.5 | -8.5* | -28%* | i | i | KCNQ2 patch conf=+
Cc1cc2nc3c(=O)[nH]c(=S)[nH]c3nc2cc1NC(=O)C(F)(F)F | nt | i | nt | nt | nt
O=c1[nH]c(-c2ccccc2)cs1 | 0.01 | i | nt | nt | nt
CC1CCC(C(C)C)C(OC(=O)COC(=O)c2ccc(N)cc2)C1 (stereo not given) | nt | i | nt | nt | nt
CCCN1CCN(S(=O)(=O)c2ccc(-n3cnnn3)cc2)CC1 | 0.12 | i | nt | nt | nt
CC1CCC(NC(=O)c2cc3c(s2)CCCC3)CC1 (stereo not given) | nt | i | nt | nt | nt
CC(C)CNC(=O)COC(=O)C1c2ccccc2Oc2ccccc21 | 0.37 | i | nt | nt | nt
CCOC(=O)COc1c(OC)cc(Cl)cc1C1Nc2ccccc2C(=O)N1c1cccc(C)c1 (stereo not given) | -10 | -10* | i | i | i
CCc1ccc(CN(C)C(=O)c2cc(=O)c3ccccc3o2)cc1 | nt | i | nt | nt | nt
Cn1c(C(=O)N(Cc2ccccc2)Cc2ccccn2)cc2sccc21 | -8.3 | -8.3* | i | i | i
CCN(C(=O)CSc1ncnc2sc(C)c(C)c12)C1CCS(=O)(=O)C1 (stereo not given) | nt | i | nt | nt | nt
Brc1cccc(/C=N/Nc2nc(N3CCCCC3)nc(N3CCCCC3)n2)c1 | -6.9 | -6.9* | -19%* | i | i | KCNQ2 patch conf=i
Cc1cc(C)c2c(=O)n(CC(=O)NC3CCCC3)sc2n1 | 4.2 | i | nt | nt | nt
COc1ccccc1N1CCN(Cc2cc(=O)c(OCC#N)co2)CC1 | nt | i | nt | nt | nt
O=C1c2ccccc2NC(c2ccccc2)N1Cc1ccco1 (stereo not given) | nt | i | nt | nt | nt
COc1cccc(/C=C2\SC(=S)N(N3CCOCC3)C2=O)c1OC | -8.6 | -8.6* | -34%* | i | i | KCNQ2 patch conf=i
Cc1cccc(-c2cc3nc(-c4ccccc4)cc(N4CCC5(CC4)OCCO5)n3n2)c1 | -8.1 | -8.1* | -30%* | i | i | KCNQ2 patch conf=i
CCCCCCn1c(C)nc2c(c1=O)c1nc3ccccc3nc1n2/N=C/c1ccco1 | nt | i | nt | nt | nt
CC(C)(C)N1CC(c2nc3ccccc3n2Cc2ccc(Cl)cc2)CC1=O (stereo not given) | -7.1 | -7.1* | -27%* | i | i | KCNQ2 patch conf=+
Cc1sc2ncnc(NCC(O)c3ccc([N+](=O)[O-])cc3)c2c1C (stereo not given) | 0.11 | i | nt | nt | nt
Cc1nn(C(C)C(=O)O)c(=O)c2c1sc1ccccc12 (stereo not given) | nt | i | nt | nt | nt
CC(=O)C1=C(C)NC(SCC(=O)c2ccc(Cl)cc2Cl)=C(C#N)C1c1ccco1 (stereo not given) | 1.4 | i | nt | nt | nt
CC(C)c1ccc(/C=C/C(=O)NC2CCCCC2)cc1 | 0.67 | i | nt | nt | nt
SMILES | KCNQ2 pot | KCNQ2 inh | KCNQ2 inh conf | KCNQ1 spec | CHO Tl ctr | others
CC1CCC(C(C)C)C(OC(=O)Cn2c(-c3ccc(Cl)cc3)[n+](C)c3ccccc32)C1 (stereo not given) | -6.7 | -6.7* | -46%* | -46%* | -48%* | KCNQ2 patch conf=+
O=C(c1ccco1)N1CCN(C(=O)c2ccc(-c3cccc(C(F)(F)F)c3)o2)CC1 | 0.1 | i | nt | nt | nt
C=CCn1c(NCc2c[nH]c3ccccc23)nc2ccccc21 | -10 | -10* | -30%* | i | i | KCNQ2 patch conf=+
O=C(Nc1ccc(-n2cnnn2)cc1)C1CCC1 | nt | i | nt | nt | nt
CCOc1ccc2nc(SC3CC(=O)N(c4ccc(C)cc4)C3=O)sc2c1 (stereo not given) | nt | i | nt | nt | nt
CC1(C)NC(=O)N(CCCOc2ccc(Br)cc2Cl)C1=O | 0.39 | i | nt | nt | nt
COc1ccccc1OCC(=O)NCC1CCCN(Cc2cnn(C(C)C)c2)C1 (stereo not given) | 0.39 | i | nt | nt | nt
Cc1ccc(C)c(N2N=C(C(=O)NCCN3C(=O)S/C(=C\c4cccnc4)C3=O)CCC2=O)c1 | 2.3 | i | nt | nt | nt
O=C(OCC(=O)N(Cc1ccccc1)Cc1ccccc1)c1ccccc1NCCO | -7.5 | -7.5* | -34%* | i | i | KCNQ2 patch conf=+
Cc1cccc(NC(=O)c2cnn(-c3ccccc3)c2C)c1C | nt | i | nt | nt | nt
Cc1cc(-c2ccc(C)c(S(=O)(=O)Nc3cc(C)on3)c2)on1 | nt | i | nt | nt | nt

High-throughput results as filed in PubChem.
